The text below walks through data of PubChem BioAssay (NCI).

About 83,000 compounds went through this panel and 20% of them were active in at least one assay; those are over-represented in the sample as a whole.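 Compound tested at a single concentration for 48 hours in 96-well plates; a percent growth value below 10 was scored as active.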 A number with no mark means an inactive call. The source made the active and inactive calls.

The subject of the assay is OVCAR-8 ovarian. The assay can be described thus: NCI-60 one-dose screen, 48 h (100 = growth as untreated, 0 = no growth, -100 = all killed). The note with it: 10 µM. The protocol:
Growth inhibition of the OVCAR-8 human tumor cell line is measured as a screen for anti-cancer activity. Cells are grown in 96 well plates and exposed to the test compound for 48 hours. Compounds are tested at a single concentration, which is 10^-5 M for most compounds. The reported endpoint is percent growth (GI% or GIPRCNT), where numbers from 0 - 100% represent growth inhibition, and numbers from -100% - 0 represent cell death. For example, a value of 40 represents 60% growth inhibition. A value of 0 means no net growth occurred over the course of the experiment. A value of -40 indicates 40% of cells at the beginning of the experiment died by the end of the experiment. A value of -100 means all cells are dead at the end of the experiment.
NCI-60 Human Tumor Cell Lines Screen was performed using the standard one-dose NCI protocol, which is described in more detail at https://dtp.cancer.gov/discovery_development/nci-60/default.htm.
Compounds with GIPRCNT values below 10 were considered active. Activity score was based on GIPRCNT using the following formula: […]
Score is 0 for GIPRCNT values of 100 or above, 50 for GIPRCNT values of 0, and 100 for GIPRCNT values of -100.
Turning to `S=C1CCCCCN1`, the growth was 104%.

For `COc1cc(/C=N\Nc2ccccc2)ccc1OC(=O)c1ccccc1`, the growth is 80.1%. Consider `O=C(c1ccccc1)C1CCC1`, for which the growth was 99.1%.

As to `CC1=CC(=O)c2ccccc2C1=O`, the growth was 107%.

Regarding `C#CC(C(C)C)N(CCO)CCCC` (stereo not given), the growth is 105%. The value for `COC(=O)c1cccnc1` was 92.2%; that for `O=C(CCl)Nc1ccc2c(c1)C(=O)c1ccc(NC(=O)CCl)cc1C2=O` was -23% (active). The same measure for `CCOC(=O)CCCC(=O)OCC`: 103%. The value for `CCCCN(CCCC)CCCO` was 99.8%; that for `COC(=O)Nc1cccc(Cl)c1OC` was 106%. `CCOC(=O)c1ccc(NC(=S)P(=O)(c2ccccc2)c2ccccc2)cc1`: the growth was 107%. As for `CC1(C)S(=O)(=O)OCCOS1(=O)=O`, the growth is 99.2%. The same measure for `CCN(CC)CCNc1ccc(CO)c2sc3ccccc3c(=O)c12`: 31%; for `COC(=O)/C=C/C(=O)NC(N)=O`: 99.5%.

Consider `Brc1cnc2ccccc2c1`, for which the growth is 104%.

`O=C(CCl)N1CCN(C/C=C/c2ccccc2)CC1`: the growth was 80%. Regarding `CNc1nc(NC)c2cn[nH]c2n1`, the growth is 111%. Turning to `O=C(O)CSCSCC(=O)O`, the growth was 101%.

As for `CCOC(=O)C(=O)C=P(c1ccccc1)(c1ccccc1)c1ccccc1`, the growth was 107%. For the compound `O=[N+]([O-])c1ccccc1S(=O)c1ccccc1[N+](=O)[O-]`, the growth is 99.9%. Turning to `C/C(=C\c1cc(Cl)ccc1OCC(=O)O)[N+](=O)[O-]`, the growth is 100%. `CSc1[nH]c(=O)ncc1F`: the growth was 95.4%. As to `O=[N+]([O-])c1ccc(-c2noc(-c3cccs3)n2)cc1`, the growth is 86.6%. Regarding `O=C(Cc1nc2ccc([N+](=O)[O-])cc2nc1CC(=O)c1ccccc1)c1ccccc1`, the growth is 50%.

On to `CNC(=O)c1ccccc1CC1(O)c2ccccc2Oc2ccccc21`, for which the growth was 74.4%.

`O=c1cc(-c2ccccc2)oc2c1ccc1ccccc12`: the growth is 82.3%.

On to `CC(=O)c1ccc(C(C)(C)C)cc1`, for which the growth is 98.3%. `CCS(=O)(=O)c1cc(=O)[nH]c(=O)[nH]1`: the growth is 114%. As to `Cc1cc(C)cc(NCCC#N)c1`, the growth was 126%.

Turning to `C/C(=N\NC(=O)c1ccccc1N)c1ccccc1O`, the growth was 18.2%. For the compound `CN(C)c1ccc2nc3ccc(=N)cc-3sc2c1`, the growth is 3.37% (active). `c1ncc2[nH]cnc2n1`: the growth was 95.6%. The value for `CCCC1(c2ccccc2)NC(=O)NC1=O` (stereo not given) was 111%. Take `Nc1ccc(N)c([N+](=O)[O-])c1`: the growth was 111%. As for `C#CCSc1nnnn1-c1ccc(Br)c(C)c1`, the growth was 82.5%. As to `CC(C)(O)C#CC#CC(C)(C)O`, the growth is 99.2%.

For the compound `CCCC(=O)Nc1ccc2c(c1)CN1C(=O)c3ccccc3C1=N2`, the growth was 98.2%. Turning to `c1ccc(Sc2ccccc2)cc1`, the growth was 102%. For `c1ccc(CN2COc3c(ccc4c3OCN(Cc3ccccc3)C4)C2)cc1`, the growth is 23%. As for `CCOc1ccc(Br)cc1/C=N\N=C\c1cc(Br)ccc1OCC`, the growth is 95.6%.
